Experimental data taken from ChEMBL document CHEMBL3988442, “University of Dundee, Small-Polar-MMV Screening Library” (2021).
Among all 48,000 compounds or so, about 13,000 (27%) showed an effect of 50% or more. Some of the results follow.

Tested on: Wolbachia pipientis
Assay: Anti-Wolbachia Cell-Based Screen
Type: functional
Parameters: scale not given: in the data most compounds retested in dose-response had high values
Settings: 5 µM

Row | SMILES | Percent Effect [%]
1 | Cc1[nH]c2ccccc2c1-c1ccnc(N[C@@H](CO)C(C)C)n1 | 99.82
2 | Cc1nc(C2CCN(C(=O)c3cscn3)CC2)c2sccn12 | 123.8
3 | CN(C)CC1CN(Cc2ccc3c(c2)OCO3)Cc2nccn2C1.O=C(O)C(F)(F)F.O=C(O)C(F)(F)F (stereo unspecified) | 4.386
4 | COC(=O)CCc1c(C)nn(-c2nc(C)cc(=O)[nH]2)c1C | 2.472
5 | COc1c(C2CCCN2C(=O)c2ccc(N(C)C)nn2)c(C)nn1C (stereo unspecified) | 97.2
6 | O=C(Cc1cccs1)NCCNc1nccc(C(F)(F)F)n1 | -1.179
7 | CC(=O)Nc1nc(C(=O)NCCOc2cccc(C)c2)cs1 | 7.237
8 | CS(=O)(=O)N1CC[C@]2(O)CCN(c3cc(C#N)ccn3)C[C@@H]2C1 | -2.197
9 | CC(C)Oc1ccc(C(=O)N2CCC(Nc3cccnn3)CC2)cn1 | 123.7
10 | COc1ncccc1CNC(=O)NC1CCCOc2ccccc21 (stereo unspecified) | 119.2
11 | Cc1ccc(N2CCc3ncnc(C4CC4)c3CC2)nn1 | 109.7
12 | CCOCC(O)CN1CCN(C(=O)c2ccccc2Cl)CC1 (stereo unspecified) | -0.07038
13 | Cc1cnn(CCNCc2nc(-c3ccsc3)oc2C)c1 | -10.22
14 | Cc1ccc(S(C)(=O)=O)cc1C(=O)N1CCCC(n2cncn2)C1 (stereo unspecified) | 123.8
15 | Cc1cc(NCCNc2ncccc2C)n2nc(C)cc2n1 | 109.3
16 | Cc1nccn1[C@@H]1CC[C@@H](NC(=O)CCOc2ccccc2)[C@H]1O | 125.1
17 | Cc1cc(C(=O)Cn2cnnc2[S+](C)[O-])cc(C)c1F (stereo unspecified) | 2.039
18 | Cc1ccc(N2CCCN(C(=O)C(C)OCC3CC3)CC2)nn1 (stereo unspecified) | -0.6
19 | CC(C)(C)C(=O)N1CC[C@H]2NC(=O)N(c3ccc(F)cc3)C(=O)[C@H]21 | -4.362
20 | O=C(CCC(F)(F)F)NCC1CCCS1 (stereo unspecified) | -25.1
21 | COCCN1CCC(CNc2cnc3ccccc3n2)CC1 | -17.24

Row | SMILES | Percent Effect [%]
22 | CC(C)(O)c1cn(C2CCN(C(=O)CCC(F)(F)F)CC2)nn1 | 13.09
23 | CC(C)c1cc(C(=O)N(Cc2ccncc2)CC2CCCO2)no1 (stereo unspecified) | 4.129
24 | CCC(O)CN1CCN(C(=O)c2cccn2Cc2cccs2)CC1 (stereo unspecified) | -10.05
25 | CN(C)CCOCc1nnc2n1CCN(Cc1ccsc1)C2.O=C(O)C(F)(F)F.O=C(O)C(F)(F)F | -13.86
26 | Cc1cnc(N2CCOC3(CCCN(c4ncccn4)C3)C2)nc1 (stereo unspecified) | -13.37
27 | CN(C)[C@H]1C[C@@H](Cc2cc(-c3ccc(F)cc3)on2)C1(C)C | -8.527
28 | CCc1c(C)nn(CCN2CC3(CCOC3)CCC2=O)c1C (stereo unspecified) | -12.78
29 | CCN(CC1CN(CCc2ccccn2)CCO1)c1cccnn1 (stereo unspecified) | -0.8374
30 | Cc1csc(CCNc2ccc(C#N)cc2F)n1 | -5.881
31 | CN(C)C(=O)[C@@H]1CCO[C@@H]2CCN(CCOCc3ccccc3)C[C@H]21.O=C(O)C(F)(F)F | 110
32 | Cc1nc(NC(=O)CN2CCc3c(nc(C(C)C)n3C)C2)sc1C | -4.598
33 | CC(c1nc(C2CC2)no1)N1CCN(CCOCC(F)(F)F)CC1 (stereo unspecified) | 15.62
34 | CC(C)N1CC(C(=O)NCCOc2ccc3c(c2)OCO3)CC1=O (stereo unspecified) | 7.499
35 | CC(Sc1nnnn1C1CCOCC1)C(=O)NC1CCCCC1 (stereo unspecified) | -2.14
36 | CCC[C@@H]1CN(C(=O)c2ccccc2-c2ccccc2)C[C@H]1N(C)C | -11.45
37 | CNC(=O)[C@@H]1C[C@@H](NC(=O)Cc2nonc2C)CN1Cc1sccc1C | 27.67
38 | Cc1nc(CN2C(=O)C[C@@H]3[C@@H]2CCN3S(C)(=O)=O)cs1 | 77.62
39 | COCC(=O)N1CCc2nc(C(=O)N(C)C)sc2CC1 | -18.32
40 | COc1ccc2c(c1)CN(c1nc(C)cc(C)n1)CC2 | -6.244
41 | O=C(N[C@@H]1CCN(c2nccc3ccccc23)C[C@H]1O)c1cnccn1 | -5.026
42 | Cc1noc2nc(C3CCN(Cc4ccncc4)CC3)cc(C(F)F)c12 | -5.85

Row | SMILES | Percent Effect [%]
43 | CCc1nc(CN2CCCN(C(=O)C3CCC3)CC2)cs1 | 7.838
44 | CC(C)c1nn(CC(=O)N2CCCCC2)c(=O)c2c1cnn2C(C)(C)C | -4.82
45 | O=C(CC1OCCc2ccsc21)NCC1CC1 (stereo unspecified) | -1.416
46 | CN1CCN(C(=O)Cc2cccc(F)c2)Cc2cccnc21.O=C(O)C(F)(F)F | -17.2
47 | NS(=O)(=O)N1CCc2ccc(NC(=O)Cc3ccc(F)cc3)cc21 | -5.162
48 | O=C(NCC1CCOC1)c1csc(Cc2ccccc2)n1 (stereo unspecified) | 5.242
49 | Cc1cc(C(=O)N2C[C@H](CO)C[C@H](CN3CCOCC3)C2)nc(C)n1 | -11.42
50 | Cc1sc(-c2ccco2)nc1C(=O)NCC1CCOC1 (stereo unspecified) | 3.177
51 | O=S(=O)(c1c(Cl)nc2sccn12)N1CCCC2(CCNC2)C1 (stereo unspecified) | -7.424
52 | CN(CCOCC1CC1)C(=O)Cn1cccc(C(F)(F)F)c1=O | 10.84
53 | CCc1ccc(C(=O)NC2CCCN(c3ccn(C)n3)C2=O)o1 (stereo unspecified) | -13.64
54 | CC(C)c1cc(NC(=O)CN2CCc3ccccc3C2)on1 | 0.7279
55 | COc1cccc(CCC(=O)N2CCCC(n3cc(C)cn3)C2)c1 (stereo unspecified) | -1.259
56 | CN(C)C1CCC2(CCN(Cc3nccn3C)CC2)c2ccccc21.O=C(O)C(F)(F)F.O=C(O)C(F)(F)F (stereo unspecified) | 100.5
57 | Cc1ccccc1OCC(=O)N1CCOC2(CNCCOC2)C1 (stereo unspecified) | -22.9
58 | NC(=O)CC1CCN(S(=O)(=O)N2CCCC2c2ccco2)CC1 (stereo unspecified) | -25.34
59 | O=C(NCC1CC1)C1CN(c2ncccn2)Cc2ccnn2C1.O=C(O)C(F)(F)F.O=C(O)C(F)(F)F (stereo unspecified) | 106
60 | Cc1ccsc1C(=O)N1CCCN(Cc2cscn2)CC1 | 92.98
61 | CC1(C(N)=O)CN(CC2CCOCC2)CCO1 (stereo unspecified) | 88.24
